Data on nine molecules can be found in PMC5540273 (PLoS ONE, 2017).

Some test systems named below: KIT-autoinhibited; KIT; LATS1; LATS2; LCK; LIMK1; LIMK2; LRRK2; LTK; LYN; MAK; MAP3K15; MAP3K1; MAP3K2; MAP3K3; MAP3K4.
Settings in all cases: concentration: 1 μM, replicates: in singlicate; n = 1
The test system of a further assay is T1, JNK3.
T1 construct: gene MAPK10

For a further assay, the system named is T2, LKB1.
T2 construct: gene STK11

A further assay has as its system T3, LOK.
T3 construct: gene STK10

In the next assay the test system is T4, LZK.
T4 construct: gene MAP3K13
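Also: KINOMEscan kinase panel screen.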

As for `Cn1cncc1-c1cc2c(Nc3ccc(OCc4ccccc4)cc3)ncnc2cn1` [GW281179], the “%Inh” value is reported as 1% in the assay on JNK3; 0% in the assay with KIT-autoinhibited; 39% with KIT; 0% in the assay on LATS1; 0% with LATS2; 24% with LCK. The “%Inh” value with LIMK1 is given as 11%; in the assay on LIMK2, 6%; in the assay on LKB1 it was 0%; in the assay with LOK, 0%; in the assay on LRRK2, 10%; in the assay on LTK it was 4%. Moreover, the “%Inh” value is 0% with LYN; 0% in the assay on LZK; 19% with MAK; 0% in the assay on MAP3K15; 0% in the assay with MAP3K1; 0% in the assay on MAP3K2. For the same molecule, the “%Inh” value in the assay on MAP3K3 amounted to 0%; in the assay with MAP3K4 it was 15%.
For `CC[C@@H]1CO[C@H](C(=O)Nc2ccccc2)CN1c1cc(-c2ccc3c(N)n[nH]c3c2)nc(NC)n1` [GSK2376236], the “%Inh” value in the assay on JNK3 came to 0%; with KIT-autoinhibited, 0%; in the assay on KIT, 17%; with LATS1, 0%; with LATS2, 0%; in the assay with LCK, 30%. The “%Inh” value in the assay with LIMK1 is 1%; with LIMK2, 9%; in the assay on LKB1, 5%; in the assay on LOK, 0%; in the assay with LRRK2, 0%; in the assay with LTK, 5%. Further, the “%Inh” value amounted to 0% with LYN; 0% in the assay on LZK; 21% in the assay on MAK; 0% with MAP3K15; 21% with MAP3K1; 0% in the assay with MAP3K2. The “%Inh” value in the assay with MAP3K3 and with MAP3K4 was 0% in each case.
For `COc1ccc(CSc2nnc(-c3ccc4nccn4c3)o2)cc1C(F)(F)F`, the “%Inh” value with JNK3 came out at 0%; with KIT-autoinhibited it was 10%; with KIT, 0%; with LATS1, 24%; in the assay with LATS2, 23%; with LCK, 4%. Further, the “%Inh” value in the assay on LIMK1 stood at 0%; in the assay with LIMK2 it was 0%; in the assay on LKB1 it was 6%; in the assay on LOK it was 3%; with LRRK2 it was 0%; in the assay on LTK, 0%. In addition, the “%Inh” value with LYN was 7%; in the assay with LZK, 18%; with MAK, 0%; in the assay on MAP3K15, 13%; with MAP3K1, 15%; in the assay with MAP3K2 it was 30%. Also, the “%Inh” value in the assay on MAP3K3 was determined as 9%; with MAP3K4, 12%.
On to `COc1ccc2cc(-c3nc(-c4ccccc4C(C)C)[nH]c3-c3ccncc3)ccc2c1` [SB-660566], for which the “%Inh” value was 44% in the assay with JNK3; 0% in the assay with KIT-autoinhibited; 0% with KIT; 0% in the assay on LATS1; 0% in the assay with LATS2; 11% in the assay with LCK. For the same molecule, the “%Inh” value in the assay on LIMK1 is on record as 8%; in the assay on LIMK2 it was 0%; in the assay with LKB1, 0%; in the assay on LOK it was 61%; in the assay on LRRK2 it was 13%; in the assay on LTK it was 3%. In addition, the “%Inh” value was found to be 20% in the assay on LYN; 0% in the assay with LZK; 0% in the assay on MAK; 17% in the assay with MAP3K15; 20% with MAP3K1; 28% in the assay with MAP3K2. Moreover, the “%Inh” value with MAP3K3 is listed as 0%; in the assay with MAP3K4 it was 16%.
Take `CS(=O)(=O)CCNCc1nc(-c2ccc3ncnc(Nc4ccc5c(cnn5Cc5ccccc5)c4)c3c2)cs1.Cl.Cl` [GW569716]: the “%Inh” value in the assay with JNK3 was determined as 4%; in the assay with KIT-autoinhibited it was 0%; with KIT, 6%; in the assay on LATS1, 0%; with LATS2, 0%; with LCK, 9%. The “%Inh” value with LIMK1 worked out at 0%; in the assay with LIMK2, 0%; in the assay on LKB1 it was 0%; in the assay on LOK it was 0%; with LRRK2 it was 22%; in the assay on LTK it was 0%. Moreover, the “%Inh” value came out at 0% with LYN; 42% in the assay on LZK; 11% in the assay with MAK; 0% in the assay with MAP3K15; 12% in the assay on MAP3K1; 1% with MAP3K2. Moreover, the “%Inh” value in the assay on MAP3K3 amounted to 0%; in the assay on MAP3K4, 5%.
For the molecule `COc1ccc(Nc2nccc(N3CCC(NC(=O)C(C)c4ccc(Cl)cc4)CC3)n2)cc1` (stereo not drawn) [GSK1379812], the “%Inh” value was determined as 10% in the assay on JNK3; 0% in the assay on KIT-autoinhibited; 15% with KIT; 32% in the assay with LATS1; 100% in the assay with LATS2; 38% in the assay on LCK. Also, the “%Inh” value was found to be 2% in the assay with LIMK1; 18% in the assay with LIMK2; 11% in the assay with LKB1; 0% in the assay with LOK; 0% in the assay on LRRK2; 27% in the assay with LTK. For the same molecule, the “%Inh” value is reported as 0% in the assay with LYN; 36% in the assay on LZK; 64% with MAK; 0% in the assay with MAP3K15; 12% in the assay with MAP3K1; 0% with MAP3K2. In addition, the entries for the “%Inh” value in the assay with MAP3K3 and in the assay with MAP3K4 were 0% and 15%, respectively.
For `Cl.Cl.Cl.N#Cc1ccc(CCNc2nccc(-c3cccc(CN4CCNCC4)c3)n2)cc1` [GSK2137462], the “%Inh” value in the assay with JNK3 is given as 22%; in the assay on KIT-autoinhibited it was 0%; in the assay on KIT it was 29%; in the assay with LATS1 it was 15%; in the assay on LATS2 it was 36%; in the assay with LCK it was 12%. Also, the “%Inh” value worked out at 18% with LIMK1; 38% in the assay on LIMK2; 1% in the assay with LKB1; 0% with LOK; 0% in the assay on LRRK2; 0% with LTK. In addition, the “%Inh” value in the assay on LYN came to 1%; in the assay with LZK, 0%; in the assay on MAK, 8%; with MAP3K15, 0%; in the assay on MAP3K1 it was 15%; in the assay on MAP3K2, 5%. Besides, the “%Inh” value in the assay on MAP3K3 and in the assay on MAP3K4 was 0% in each case.
`COC(=O)c1cccc(NC(=O)NC2CCN(c3ccnc(Nc4ccc(OC)cc4)n3)C2)c1` (stereo not drawn) [GSK1379746]: the “%Inh” value in the assay with JNK3 was determined as 0%; in the assay with KIT-autoinhibited it was 0%; in the assay on KIT it was 44%; in the assay on LATS1, 0%; with LATS2, 0%; in the assay with LCK it was 11%. Further, the “%Inh” value in the assay with LIMK1 is listed as 0%; with LIMK2 it was 3%; in the assay with LKB1, 0%; in the assay on LOK, 0%; with LRRK2 it was 0%; with LTK, 15%. For the same molecule, the “%Inh” value was 0% with LYN; 34% with LZK; 15% with MAK; 0% with MAP3K15; 0% with MAP3K1; 0% in the assay on MAP3K2. The results for the “%Inh” value in the assay with MAP3K3 and in the assay with MAP3K4 were 0% and 12%, respectively.
Consider `O=c1cc(N2CCOCC2)nc2n(Cc3cccc(Cl)c3Cl)c3ccccc3n12` [GSK2299009], for which the “%Inh” value in the assay on JNK3 is 3%; with KIT-autoinhibited, 0%; with KIT, 36%; in the assay with LATS1, 0%; with LATS2, 16%; with LCK, 43%. Also, the “%Inh” value came out at 4% with LIMK1; 24% in the assay on LIMK2; 8% in the assay on LKB1; 0% in the assay with LOK; 0% in the assay on LRRK2; 39% with LTK. Further, the “%Inh” value with LYN came out at 0%; in the assay with LZK, 0%; in the assay on MAK, 15%; in the assay with MAP3K15, 3%; with MAP3K1, 7%; in the assay on MAP3K2, 21%. For the same molecule, the “%Inh” value with MAP3K3 and in the assay on MAP3K4 was 0% in each case.
